# Source: PubChem BioAssay (several laboratories)
# ABHD5 PLIN5 PPI = blocks binding of human ABHD5 to perilipin-5; Q00G26+Q8WTS1; Split G. princeps luciferase complementation, luminescence, 4 h; inhibition, % at 4 µM; 0.78% of 360,000 active; AID 602281;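 active = inhibition above the mean inhibition across every tested compound plus 3 SD, cut at about 22% in these data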;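 note: 0% = DMSO only wells and the 100% control is not disclosed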
# Target sequence (Q00G26 whole entry, looked up): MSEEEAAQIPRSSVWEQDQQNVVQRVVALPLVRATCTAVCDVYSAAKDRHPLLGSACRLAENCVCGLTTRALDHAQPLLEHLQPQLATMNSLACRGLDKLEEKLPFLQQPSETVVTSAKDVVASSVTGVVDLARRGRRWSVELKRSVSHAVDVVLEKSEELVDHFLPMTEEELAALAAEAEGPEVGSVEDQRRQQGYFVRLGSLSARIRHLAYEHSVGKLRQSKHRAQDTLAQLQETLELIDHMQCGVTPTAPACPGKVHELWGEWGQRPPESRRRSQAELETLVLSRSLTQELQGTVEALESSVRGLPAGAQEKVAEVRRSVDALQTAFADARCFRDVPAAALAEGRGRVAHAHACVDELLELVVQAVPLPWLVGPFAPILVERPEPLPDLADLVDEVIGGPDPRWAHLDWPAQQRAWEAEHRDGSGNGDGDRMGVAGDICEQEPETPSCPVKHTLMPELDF
# Target sequence (Q8WTS1 whole entry, looked up): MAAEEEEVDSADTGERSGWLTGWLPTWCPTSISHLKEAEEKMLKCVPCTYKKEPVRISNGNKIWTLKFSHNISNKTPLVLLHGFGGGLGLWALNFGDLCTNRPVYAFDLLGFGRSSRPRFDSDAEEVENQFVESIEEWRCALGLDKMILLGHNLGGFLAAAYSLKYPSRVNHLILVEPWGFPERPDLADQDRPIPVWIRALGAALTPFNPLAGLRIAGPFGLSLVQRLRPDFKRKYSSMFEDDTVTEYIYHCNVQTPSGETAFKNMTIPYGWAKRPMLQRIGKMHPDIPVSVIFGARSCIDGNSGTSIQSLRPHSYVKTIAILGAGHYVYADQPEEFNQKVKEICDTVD
# NOD2-RIPK2 inh = NOD2-RIPK2 protein interaction inhibition; O43353; CHO BLA complementation NOD2-RIPK2, CCF4 ratio; inhibition, % at 4.98 µM; 0.38% of 360,000 active; in the data active = inhibition above about 21%;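 note: 0% = vehicle only and 100% = reference blocker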
# Beta2AR agonist = human beta-2 adrenergic receptor agonism by FAP; P07550; Am2.2-beta2AR cells, FAP receptor internalization, flow cytometry; response, % (concentration not given with the values); 0.43% of 340,000 active; AID 504454;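 active = response above a set limit, near 3 SD of response in nonfluorescent compounds, cut at about 42% in these data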
# TLR9-MyD88 inh = inhibitors of human TLR9-MyD88 binding. CHO BLA complementation TLR9-MyD88, CCF4 FRET ratio. Q9NR96+Q99836. 0.21% of 340,000 active. AID 504734. inhibition, % at 4.98 µM;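 active = inhibition above the mean over all tested compounds plus 3 SD, cut at about 21% in these data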;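 note: 0% = DMSO only wells and 100% = clavulanate BLA inhibitor control wells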
# Granule exo inh = lytic granule exocytosis inhibition. TALL-104 LAMP-1 surface exposure, flow cytometry; cells stimulated with thapsigargin and PMA. inhibition, % at 10 µM. 0.66% of 360,000 active. AID 651702;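 active = inhibition above about 55%, limit read from the data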
# TLR4-MyD88 BLA = inhibitors of human TLR4-MyD88 binding | O00206+Q99836 | HeLa CL3-4 TLR4/MyD88 BLA complementation, FRET ratio | inhibition, % at 8.4 µM | 0.18% of 200,000 active; in the data active = inhibition above about 25%;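 note: 0% = vehicle and 100% = reference inhibitor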
# Beta2AR ag CP1 = human beta-2 adrenergic receptor agonism, cherry pick. Am2.2-beta2AR cells, FAP surface receptor, flow cytometry; active compounds read low. 25% of 1,100 active. percent response (surface receptor), % at 10 µM. shares compounds with Beta2AR agonist. AID 540358;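 active = surface receptor percent response at or below 58%, roughly 3 SD from nonfluorescent compounds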
# B2AR FAP counter = fluorescence artifact in beta-2AR agonist FAP counterscreen. shares compounds with Beta2AR agonist. Am2.2 cells, FAP fluorogen flow cytometry; active compounds read low. calls only at 10 µM. 1,100 tested, under 10 active. AID 588765;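 active = percent response below a set limit in fluorescence channel 1 and below 50% in channel 8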
# * marks the source's active call; other numbers are inactive results; i = inactive; . = not tested or not shown. Compounds with a hit are over-represented: about 2% of the library has one in this group of screens.
SMILES,ABHD5 PLIN5 PPI,NOD2-RIPK2 inh,Beta2AR agonist,TLR9-MyD88 inh,Granule exo inh,TLR4-MyD88 BLA,Beta2AR ag CP1,B2AR FAP counter
CN(CC(=O)N1CCN(c2ccccn2)CC1)S(=O)(=O)c1ccc(Br)cc1,3,-4,107*,-6,2,-1,27*,i
C[C@@H]1CN([C@H](C)CO)C(=O)c2cc(C3=CCCCC3)cnc2O[C@@H]1CN(C)Cc1ccccc1C(=O)O,10,-5,.,-2,-5,.,.,.
CC(NCCC(c1ccccc1)c1ccccc1)c1ccccc1 (configuration not stated),1,-7,25,-5,4,8,84,i
NC(=S)N/N=C/c1ccccc1OC(=O)c1cc2ccccc2oc1=O,4,3,0,7,3,.,102,i
COC(=O)C1=C(C)N(Cc2ccccc2)C(=NCCc2cccnc2)N[C@H]1c1ccc(Br)cc1,15,12,47*,2,52,.,85,i
O=C(CN1CCN(Cc2ccccc2)CC1)Nc1cccc(Cl)c1Cl,1,-11,.,-6,-6,.,.,.
CCCCOC(=O)c1ccc(S(N)(=O)=O)o1,-4,-3,-1,7,2,-6,.,.
COc1ccc(S(=O)(=O)N2CCCCCC2)cc1C(=O)N(C)Cc1ccc(OC)c(OC)c1OC,5,-5,51*,1,-20,.,108,i
CCN(c1ccccc1)S(=O)(=O)c1ccc(C(=O)N2CCN(c3ccccc3F)CC2)cc1,-3,4,.,-6,-1,.,.,.
CCCN1C(=O)/C(=C/c2nc3ccccc3c(=O)[nH]2)c2ccccc21,1,-5,-5,-2,-1,-7,.,.
CCOC(=O)c1cc(=O)nc(N)s1,19,1,.,-4,-3,.,.,.
CCOc1cc(C(=S)N2CCOCC2)ccc1OS(=O)(=O)c1ccccc1[N+](=O)[O-],3,-11,6,-1,-4,-4,87,i
COc1ccc(OC)c(S(=O)(=O)N(C)CC(=O)N2CCN(c3ccc(F)cc3)CC2)c1,-2,-12,-16,-1,1,-4,100,i
O=C1NC[C@H](Cc2ccc(O)cc2)N(C[C@@H]2CCCN2C[C@H](Cc2ccccc2)N2C[C@H](Cc3ccc(O)cc3)N(CC3CCCCCC3)C(=O)C2=O)C1=O,10,2,.,.,-4,.,.,.
Nc1c(Cl)cnn(-c2ccccc2)c1=O,0,2,-5,.,-15,.,112,i
C[C@H](NCCc1ccc(O)cc1)[C@H](O)c1ccc(O)cc1,-6,-6,-3,-7,-1,.,124,i
COCCCNC(=O)c1cc(-c2cccnc2)nc2ccc(S(=O)(=O)N3CCCCCC3)cc12,-5,2,17,12,-4,.,94,i
Cc1cccc(Nc2nnc(-c3ccc(C(=O)N4C[C@H]5C[C@H](C4)c4cccc(=O)n4C5)cc3)c3ccccc23)c1,14,6,85*,-15,4,7,16*,i
CCOC(=O)c1cc2c(=O)n3cccc(C)c3nc2n(Cc2ccco2)c1=NC(=O)c1ccc(C)cc1,-7,5,-6,-2,1,.,.,.
COc1ccc(C2=NN(C(=O)c3cccs3)C(c3ccc(OC)cc3)C2)cc1 (configuration not stated),-3,-2,44*,-5,-4,-13,43*,i
COc1ccc(OCC(=O)Nc2ccc3c(c2)nc(CCN2CCN(C)CC2)n3C)cc1,3,5,52*,-10,-3,.,107,i
CCOC(=O)N1CCN(C(=O)CN(C)S(=O)(=O)c2ccc(Cl)cc2)CC1,7,-12,82*,10,-17,.,15*,i
COC(=O)c1ccccc1SC(CC(=O)c1ccccc1)c1ccc(F)cc1 (configuration not stated),3,-1,5,1,23,.,.,.
